Results filed as inconclusive are left out. Where a call stands in place of a potency, no number is given. The source made the active and inactive calls. The call rests on the fitted dose curve; in most records, active means well fitted curve in the direction sought with a large enough effect; inconclusive means small, poorly fitted or top-dose-only effect, or another doubt; inactive means no such curve, though single readings can be large; an effect the other way counts as inactive or inconclusive.
Assays:
[1] = biological target: Cytochrome P450 3A7 (Homo sapiens) (UniProt P24462); test: Cytochrome P450 family 3 subfamily A member 7 (CYP3A7) small molecule antagonists: luciferase biochemical qHTS assay (AID 1963596); further: nearly all actives have a fitted effect of over 40% in size; further: potency means the concentration at half of the fitted maximal effect
Sequence of Cytochrome P450 3A7 (Homo sapiens) (P24462 whole entry, looked up): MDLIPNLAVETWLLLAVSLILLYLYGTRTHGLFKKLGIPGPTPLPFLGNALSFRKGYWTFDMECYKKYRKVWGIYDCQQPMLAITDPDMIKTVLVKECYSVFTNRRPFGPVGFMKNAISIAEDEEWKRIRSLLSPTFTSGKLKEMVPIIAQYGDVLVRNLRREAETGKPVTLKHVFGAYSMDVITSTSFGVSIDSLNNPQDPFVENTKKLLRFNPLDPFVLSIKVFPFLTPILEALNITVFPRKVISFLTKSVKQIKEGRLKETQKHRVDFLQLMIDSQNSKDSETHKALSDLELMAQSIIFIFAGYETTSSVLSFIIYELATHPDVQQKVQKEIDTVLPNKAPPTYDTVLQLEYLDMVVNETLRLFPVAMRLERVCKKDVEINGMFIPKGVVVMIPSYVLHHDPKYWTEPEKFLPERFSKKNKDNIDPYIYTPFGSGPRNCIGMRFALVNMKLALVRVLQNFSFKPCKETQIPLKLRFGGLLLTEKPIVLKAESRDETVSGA
Procedure, shortened: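 Biochemical CYP3A7 activity measured with P450-Glo system: luciferin formed from proluciferin substrate in NADPH-driven reaction (1 h, room temperature) after 10 min compound preincubation. Signal in relative luminescence units.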

[2] = Viability qHTS for spleen associated tyrosine kinase inhibitor (SYKi) naive MV4-11 cells (AID 1963823); further: nearly all actives have a fitted effect of over 40% in size; further: potency means the concentration at half of the fitted maximal effect
Procedure, shortened: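 SYK inhibitor-naive MV4-11 cells, 500 per well, exposed to compounds for 72 hr at 37 C, 5% CO2. Viability read as CellTiter-Glo luminescence after 10 min at room temperature.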

[3] = Viability qHTS for spleen associated tyrosine kinase inhibitor (SYKi) drug resistant MV4-11 cells (AID 1963824); further: nearly all actives have a fitted effect of over 35% in size; further: potency means the concentration at half of the fitted maximal effect
Procedure, shortened: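 SYK-inhibitor-resistant MV4-11 AML cells were seeded at 500 per well onto compound and cultured 72 hours (37 °C, 5% CO2). CellTiter-Glo was then added, and after 10 min at room temperature, luminescence gave viability.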

[4] = Cellular viability qHTS for adrenocortical cancer (ACC) cell line SW-13 (AID 1963989); conditions: SW-13 ACC cells viability, CellTiter-Glo, 48 h; activity (max response): active compounds read low;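 further: cells grown in serum-free medium with ITS supplement; nearly all actives have a fitted effect of over 65% in size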
Procedure, shortened: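 IC50 and maximal-response values come from four-parameter logistic fits of titration data. SW-13 cells in serum-free medium received compounds (up to 46 uM final) for 48 h before CellTiter-Glo luminescence.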

[5] = Cellular viability qHTS for adrenocortical cancer (ACC) cell line NCI-H295R (AID 1963990); further: nearly all actives have a fitted effect of over 60% in size
Procedure, shortened: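 Adrenocortical carcinoma cells, suspended at 300 000 cells/mL in serum-free DMEM plus ITS, rested overnight before pin transfer of compound. After two days' incubation, ATP-dependent luminescence was recorded and curve-fitted.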

SMILES | Potency [1] | Potency [2] | Potency [3] | activity (max response) [4] | Potency [5]
CC1(C)S[C@@H]2[C@H](NC(=O)[C@H](N)c3ccccc3)C(=O)N2[C@H]1C(=O)O | inactive | inactive | inactive | 9.26% (inactive) | inactive
CCn1c(=O)c(-c2ccc(-c3cncs3)cc2Cl)cc2cnc(Nc3ccc(N4CCN(C)CC4)cc3)nc21 | 3010 nM (active) | 291 nM (active) | 461 nM (active) |  | inactive
COc1ccc(/C(C)=C/C(=O)O)c(OC)c1 | inactive | inactive | inactive |  | inactive
CC(N=C(NC#N)Nc1ccncc1)C(C)(C)C (configuration not stated) | inactive | inactive | inactive |  | inactive
NS(=O)(=O)c1cc(C2(O)NC(=O)c3ccccc32)ccc1Cl (configuration not stated) | inactive | inactive | inactive |  | inactive
NCCC(O)(P(=O)(O)O)P(=O)(O)O | inactive | inactive | inactive | 6.05% (inactive) | inactive
C[N+](C)(C)CC(O)CC(=O)[O-] (configuration not stated) | inactive | inactive | inactive | -6.62% (inactive) | inactive
NC(=O)NS(=O)(=O)c1ccc(N)cc1 | inactive | inactive | inactive |  | inactive
O=C(O)/C=C\C(=O)O | inactive | inactive | inactive |  | inactive
CCCCOC(=O)CCCCCCCCC(=O)OCCCC | inactive | inactive | inactive | 11.1% (inactive) | inactive
CC(C)(C)c1cc(C=O)cc(C(C)(C)C)c1O | inactive | inactive | inactive |  | inactive
CN1CCN(c2cc3c(nn2)Oc2ccccc2N3C)CC1 | inactive | inactive | inactive |  | inactive
C[C@H](O)C(=O)Nc1c(I)c(C(=O)NC(CO)CO)c(I)c(C(=O)NC(CO)CO)c1I | inactive | inactive | inactive | 10.3% (inactive) | inactive
